Measurements from PubChem BioAssay (Tox21).
Several values for one entry are separate records, joined by “and”; a condition that tells them apart may be missing. Equal entries are not always repeated. Results filed as inconclusive are left out. Activity calls are given as the source filed them. Calls come from the whole dose curve; as a rule, active = well fitted curve in the direction sought with a large enough effect in the repeat runs; inconclusive = weak or mixed curves; inactive = no such curve, though single readings can be large; an effect the other way counts as inactive or inconclusive.

How the values were obtained:
[1] = Caspase-3/7 induction in HepG2 cells by small molecules, qHTS assay (AID 1346978); note: nearly all actives have a fitted effect of over 15% in size
In short: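 Wild-type HepG2 cells (2,000/well) were settled 5 h at 37 C, 5% CO2, then exposed to compounds in DMSO for 17 h. Caspase-3/7 activity was read by luminescence 30 min after adding Caspase-Glo 3/7 reagent at room temperature.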

[2] = Caspase-3/7 induction in CHO-K1 cells by small molecules, qHTS cell viability counter screen (AID 1346979); note: nearly all actives have a fitted effect of over 35% in size; note: potency is the fitted concentration of half-maximal effect
In short: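 In the same wells as the caspase read, viability of compound-treated wild-type CHO-K1 cells was assessed using CellTiter-Fluor, added after 16hr at 37C and measured by fluorescence following 1hr further incubation.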

[3] = Caspase-3/7 induction in CHO-K1 cells by small molecules, qHTS assay (AID 1346980); note: nearly all actives have a fitted effect of over 15% in size
In short: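 Wild-type cells were seeded at 1,500 per well and settled 5 hr at 37 C, 5% CO2, then exposed to DMSO-dissolved compounds for 17 hr. Caspase-Glo 3/7 reagent was added, and luminescence was read after 30min at room temperature.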

[4] = Caspase-3/7 induction in HepG2 cells by small molecules, qHTS cell viability counter screen (AID 1346981); note: series mostly up to about 92 µM; nearly all actives have a fitted effect of over 30% in size
In short: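 Viability determined by CellTiter-Fluor fluorescence in HepG2 wells also used for the luminescent Caspase-Glo 3/7 read. Compounds were present for 16 hr at 37 C, 5% CO2 before reagent addition.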

[5] = target: Nuclear receptor subfamily 1 group I member 2 (Homo sapiens) (UniProt O75469); test: Human pregnane X receptor (PXR) small molecule agonists, qHTS assay (AID 1346982); note: nearly all actives have a fitted effect of over 35% in size; note: potency is the fitted concentration of half-maximal effect
Nuclear receptor subfamily 1 group I member 2 (Homo sapiens), sequence (O75469 whole entry, looked up): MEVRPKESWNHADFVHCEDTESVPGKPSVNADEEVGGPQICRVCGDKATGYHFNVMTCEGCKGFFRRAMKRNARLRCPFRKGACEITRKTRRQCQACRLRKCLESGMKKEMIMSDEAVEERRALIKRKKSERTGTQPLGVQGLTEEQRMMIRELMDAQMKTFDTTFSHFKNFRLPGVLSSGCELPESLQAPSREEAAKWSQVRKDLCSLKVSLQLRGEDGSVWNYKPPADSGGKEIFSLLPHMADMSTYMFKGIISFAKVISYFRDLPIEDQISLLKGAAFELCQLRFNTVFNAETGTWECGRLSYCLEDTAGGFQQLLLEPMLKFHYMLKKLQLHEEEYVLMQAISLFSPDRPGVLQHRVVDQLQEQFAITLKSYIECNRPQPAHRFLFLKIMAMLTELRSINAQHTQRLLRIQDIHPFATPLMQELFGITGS
In short: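 Compound-induced hPXR transactivation of a CYP3A4 luciferase reporter was scored in HepG2 PXR-Luc cells over 24 hr at 37 C, 5% CO2, by luminescence.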

[6] = target: Nuclear receptor subfamily 1 group I member 2 (Homo sapiens) (UniProt O75469); test: Human pregnane X receptor (PXR) activation by small molecules, qHTS assay (AID 1346985); note: nearly all actives have a fitted effect of over 40% in size; note: potency is the fitted concentration of half-maximal effect
In short: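 DPX-2 cells (HepG2 co-transfected with a PXR response element and a CYP3A4-promoter luciferase construct) were seeded at 2,000 per well, rested 5 hr at 37C, then exposed to DMSO-dissolved compounds for 24 hr. Activation was read as luciferase luminescence.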

[7] = target: Cytochrome P450 2C19 (Homo sapiens) (UniProt P33261); test: Cytochrome P450 Family 2 Subfamily C Member 19 (CYP2C19) small molecule antagonists: luciferase reporter qHTS assay (AID 1671197); note: nearly all actives have a fitted effect of over 65% in size; note: potency is the fitted concentration of half-maximal effect
Cytochrome P450 2C19 (Homo sapiens), sequence (P33261 whole entry, looked up): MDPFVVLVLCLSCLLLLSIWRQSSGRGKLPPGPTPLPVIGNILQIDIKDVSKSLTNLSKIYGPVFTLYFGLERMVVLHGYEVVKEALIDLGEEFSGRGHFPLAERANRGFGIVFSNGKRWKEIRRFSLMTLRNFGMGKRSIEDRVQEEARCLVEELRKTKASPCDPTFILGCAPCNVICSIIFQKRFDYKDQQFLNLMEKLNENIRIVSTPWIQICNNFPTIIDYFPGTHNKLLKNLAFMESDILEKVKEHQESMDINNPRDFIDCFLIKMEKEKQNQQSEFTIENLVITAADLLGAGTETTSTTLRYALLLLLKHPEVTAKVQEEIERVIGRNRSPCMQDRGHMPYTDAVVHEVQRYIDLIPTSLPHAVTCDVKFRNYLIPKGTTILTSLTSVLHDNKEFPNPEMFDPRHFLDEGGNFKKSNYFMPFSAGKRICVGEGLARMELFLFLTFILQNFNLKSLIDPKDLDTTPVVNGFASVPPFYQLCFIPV
In short: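 Quantitative high-throughput screen of the Tox21 library using CYP2C19 with proluciferin substrate. Reaction: NADPH regeneration, 37C, 1 h, after 10 min compound preincubation at room temperature. Readout: luminescence.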

[8] = target: Cytochrome P450 2C9 (Homo sapiens) (UniProt P11712); test: Cytochrome P450 Family 2 Subfamily C Member 9 (CYP2C9) small molecule antagonists: luciferase reporter qHTS assay (AID 1671198); note: nearly all actives have a fitted effect of over 50% in size; note: potency is the fitted concentration of half-maximal effect
Cytochrome P450 2C9 (Homo sapiens), sequence (P11712 whole entry, looked up): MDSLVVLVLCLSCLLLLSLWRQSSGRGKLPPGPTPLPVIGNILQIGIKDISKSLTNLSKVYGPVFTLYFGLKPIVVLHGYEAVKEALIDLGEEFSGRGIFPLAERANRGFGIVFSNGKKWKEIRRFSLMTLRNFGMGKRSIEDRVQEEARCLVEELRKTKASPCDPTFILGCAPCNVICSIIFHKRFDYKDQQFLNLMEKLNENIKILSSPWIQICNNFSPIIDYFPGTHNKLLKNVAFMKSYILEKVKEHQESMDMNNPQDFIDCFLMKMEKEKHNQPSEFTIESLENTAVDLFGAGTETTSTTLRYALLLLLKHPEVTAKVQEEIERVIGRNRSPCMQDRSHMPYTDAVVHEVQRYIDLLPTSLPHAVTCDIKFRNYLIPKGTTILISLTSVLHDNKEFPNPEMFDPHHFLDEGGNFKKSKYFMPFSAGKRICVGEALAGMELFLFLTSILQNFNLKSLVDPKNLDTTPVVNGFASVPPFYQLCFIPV
In short: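 CYP2C9 activity was measured with a P450-Glo proluciferin substrate. Enzyme–substrate mix was held with compound for 10 min at room temperature, then NADPH regeneration solution was added for 1 h at 37C. Luciferin product was read as luminescence.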

[9] = target: Cytochrome P450 1A2 (Homo sapiens) (UniProt P05177); test: Cytochrome P450 Family 1 Subfamily A Member 2 (CYP1A2) small molecule antagonists: luciferase reporter qHTS assay (AID 1671199); note: series mostly up to about 120 µM; nearly all actives have a fitted effect of over 50% in size
Cytochrome P450 1A2 (Homo sapiens), sequence (P05177 whole entry, looked up): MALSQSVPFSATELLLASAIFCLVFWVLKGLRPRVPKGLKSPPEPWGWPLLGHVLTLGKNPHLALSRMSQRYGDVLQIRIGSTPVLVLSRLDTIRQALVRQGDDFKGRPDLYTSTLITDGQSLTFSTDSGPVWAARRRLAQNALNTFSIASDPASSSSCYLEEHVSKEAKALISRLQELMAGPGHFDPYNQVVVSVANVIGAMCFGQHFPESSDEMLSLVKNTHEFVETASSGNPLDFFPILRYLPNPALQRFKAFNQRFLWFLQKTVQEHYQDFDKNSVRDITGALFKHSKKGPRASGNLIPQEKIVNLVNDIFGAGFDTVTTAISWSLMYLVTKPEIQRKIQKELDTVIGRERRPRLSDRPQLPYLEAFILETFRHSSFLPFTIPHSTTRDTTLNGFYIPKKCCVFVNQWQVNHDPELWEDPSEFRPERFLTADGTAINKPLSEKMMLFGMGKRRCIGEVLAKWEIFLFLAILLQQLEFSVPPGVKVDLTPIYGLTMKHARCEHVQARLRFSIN
In short: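 Enzymatic CYP1A2 assay, human, luminescent: 10 min compound–enzyme–substrate preincubation, 1 h NADPH-dependent turnover, 20 min detection step, room temperature throughout. Reduced light indicates lower CYP1A2 activity.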

[10] = target: Voltage-gated inwardly rectifying potassium channel KCNH2 (Homo sapiens) (UniProt Q12809); test: Human Ether-a-go-go-Related Gene (hERG) channel small molecule antagonists: fluorescence cell-based qHTS assay (AID 1671200); note: nearly all actives have a fitted effect of over 50% in size; note: potency is the fitted concentration of half-maximal effect
Voltage-gated inwardly rectifying potassium channel KCNH2 (Homo sapiens), sequence (Q12809 whole entry, looked up): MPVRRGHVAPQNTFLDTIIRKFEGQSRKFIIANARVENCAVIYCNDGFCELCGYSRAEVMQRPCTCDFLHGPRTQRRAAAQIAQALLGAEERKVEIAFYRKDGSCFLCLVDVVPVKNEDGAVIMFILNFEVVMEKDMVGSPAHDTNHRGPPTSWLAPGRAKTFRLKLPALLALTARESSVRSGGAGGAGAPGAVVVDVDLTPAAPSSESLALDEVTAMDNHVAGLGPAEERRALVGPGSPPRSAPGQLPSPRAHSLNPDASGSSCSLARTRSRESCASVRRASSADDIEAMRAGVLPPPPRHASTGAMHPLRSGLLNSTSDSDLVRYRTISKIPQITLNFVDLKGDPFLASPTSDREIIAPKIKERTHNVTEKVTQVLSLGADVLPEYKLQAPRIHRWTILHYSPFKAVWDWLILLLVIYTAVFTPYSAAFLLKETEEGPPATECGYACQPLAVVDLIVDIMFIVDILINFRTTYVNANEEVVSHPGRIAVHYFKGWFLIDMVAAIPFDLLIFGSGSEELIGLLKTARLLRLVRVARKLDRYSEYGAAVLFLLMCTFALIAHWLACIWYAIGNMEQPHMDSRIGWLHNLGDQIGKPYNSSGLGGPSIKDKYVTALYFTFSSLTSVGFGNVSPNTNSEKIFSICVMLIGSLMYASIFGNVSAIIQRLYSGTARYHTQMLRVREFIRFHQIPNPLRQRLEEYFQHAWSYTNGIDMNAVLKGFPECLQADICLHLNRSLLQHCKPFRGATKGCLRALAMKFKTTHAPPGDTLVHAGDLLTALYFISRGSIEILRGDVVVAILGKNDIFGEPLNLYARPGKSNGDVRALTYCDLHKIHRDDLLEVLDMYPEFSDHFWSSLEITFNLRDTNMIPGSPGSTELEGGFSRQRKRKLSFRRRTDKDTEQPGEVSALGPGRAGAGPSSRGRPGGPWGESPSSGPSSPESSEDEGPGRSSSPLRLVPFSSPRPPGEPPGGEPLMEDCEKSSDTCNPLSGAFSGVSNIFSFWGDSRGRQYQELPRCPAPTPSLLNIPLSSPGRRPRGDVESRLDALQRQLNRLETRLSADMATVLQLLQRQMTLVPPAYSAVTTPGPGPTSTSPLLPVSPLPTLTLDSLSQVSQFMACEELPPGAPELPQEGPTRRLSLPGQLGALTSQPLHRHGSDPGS
In short: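 Quantitative HTS in hERG-U2OS cells: thallium entry through the channel reports activity, read as continuous 480/540 nm fluorescence over 2 min after stimulus addition.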

[11] = target: Cytochrome P450 3A4 (Homo sapiens) (UniProt P08684); test: Cytochrome P450 Family 3 Subfamily A Member 4 (CYP3A4) small molecule antagonists: luciferase reporter qHTS assay (AID 1671201); note: nearly all actives have a fitted effect of over 50% in size; note: potency is the fitted concentration of half-maximal effect
Cytochrome P450 3A4 (Homo sapiens), sequence (P08684 whole entry, looked up): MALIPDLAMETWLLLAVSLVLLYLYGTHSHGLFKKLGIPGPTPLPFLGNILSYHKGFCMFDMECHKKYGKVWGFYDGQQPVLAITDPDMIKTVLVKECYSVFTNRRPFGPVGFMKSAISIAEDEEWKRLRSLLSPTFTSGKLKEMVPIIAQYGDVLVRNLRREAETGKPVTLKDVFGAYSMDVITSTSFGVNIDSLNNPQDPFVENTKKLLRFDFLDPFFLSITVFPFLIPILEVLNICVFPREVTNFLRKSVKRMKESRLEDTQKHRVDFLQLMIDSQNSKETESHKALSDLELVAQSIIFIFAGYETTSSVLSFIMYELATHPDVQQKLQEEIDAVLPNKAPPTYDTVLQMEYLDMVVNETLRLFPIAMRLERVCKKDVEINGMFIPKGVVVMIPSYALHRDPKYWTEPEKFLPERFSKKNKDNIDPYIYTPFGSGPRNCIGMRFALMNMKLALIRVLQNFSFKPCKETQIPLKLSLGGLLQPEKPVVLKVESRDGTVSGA
In short: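 Inhibition of CYP3A4 is measured as loss of light: the enzyme converts a proluciferin substrate to luciferin, detected luminescently. Reaction ran 1 h at room temperature with NADPH regeneration after a 10 min compound preincubation.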

[12] = target: Nuclear receptor subfamily 1 group I member 2 (Rattus norvegicus) (UniProt Q9R1A7); test: Rat pregnane X receptor (rPXR) activation by small molecules, qHTS assay (AID 1346983); conditions: rPXR luciferase reporter cells, One-Glo luminescence, 24 h; max activation: stronger effect = higher value; note: nearly all actives have a fitted effect of over 20% in size
Nuclear receptor subfamily 1 group I member 2 (Rattus norvegicus), sequence (Q9R1A7 whole entry, looked up): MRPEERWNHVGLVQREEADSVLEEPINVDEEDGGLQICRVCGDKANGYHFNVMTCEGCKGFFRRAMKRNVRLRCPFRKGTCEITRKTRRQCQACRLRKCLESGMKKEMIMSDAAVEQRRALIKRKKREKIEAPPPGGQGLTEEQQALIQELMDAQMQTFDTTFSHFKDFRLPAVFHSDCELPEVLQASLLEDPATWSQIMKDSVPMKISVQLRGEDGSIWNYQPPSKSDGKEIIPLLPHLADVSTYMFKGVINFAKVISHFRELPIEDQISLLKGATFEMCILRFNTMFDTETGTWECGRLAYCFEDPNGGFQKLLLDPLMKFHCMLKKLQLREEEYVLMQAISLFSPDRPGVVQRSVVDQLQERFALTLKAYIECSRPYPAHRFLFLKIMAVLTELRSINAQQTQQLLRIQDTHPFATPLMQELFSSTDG
In short: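 Cell-based rPXR luciferase reporter assay, 2,000 cells per well, rested 5hr at 37 C before compound addition in DMSO, then 24 hr at 37 C. One-Glo reagent was added and luminescence read after 30 min at room temperature.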

[13] = target: Nuclear receptor subfamily 1 group I member 2 (Homo sapiens) (UniProt O75469); test: CYP3A4 induction through human pregnane X receptor (PXR) by small molecules, qHTS assay (AID 1346984); note: nearly all actives have a fitted effect of over 40% in size; note: potency is the fitted concentration of half-maximal effect
In short: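 Readings come from a luciferase reporter: DPX-2 cells, which are HepG2 cotransfected with PXR and a CYP3A4-promoter construct, were exposed to test compounds for 24 h at 37C before One-Glo detection.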

[14] = target: Cytochrome P450 2D6 (Homo sapiens) (UniProt P10635); test: Cytochrome P450 Family 2 Subfamily D Member 6 (CYP2D6) small molecule antagonists: luciferase reporter qHTS assay (AID 1671196)
Cytochrome P450 2D6 (Homo sapiens), sequence (P10635 whole entry, looked up): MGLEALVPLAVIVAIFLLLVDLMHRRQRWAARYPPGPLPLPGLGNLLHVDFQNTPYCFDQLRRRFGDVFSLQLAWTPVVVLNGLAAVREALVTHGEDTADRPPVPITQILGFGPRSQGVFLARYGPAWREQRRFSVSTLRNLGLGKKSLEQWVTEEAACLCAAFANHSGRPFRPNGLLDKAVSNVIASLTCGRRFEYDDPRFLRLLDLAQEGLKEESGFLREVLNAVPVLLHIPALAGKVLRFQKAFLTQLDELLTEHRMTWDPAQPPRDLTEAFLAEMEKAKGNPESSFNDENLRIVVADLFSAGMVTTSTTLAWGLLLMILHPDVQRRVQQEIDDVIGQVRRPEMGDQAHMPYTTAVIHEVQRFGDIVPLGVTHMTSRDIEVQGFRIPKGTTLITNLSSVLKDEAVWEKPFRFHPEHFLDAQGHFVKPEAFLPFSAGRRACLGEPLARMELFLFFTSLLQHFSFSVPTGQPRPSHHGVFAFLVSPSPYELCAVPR
In short: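 Each well received CYP2D6 with its proluciferin substrate and chemical, sat 10 min, then got NADPH regeneration solution for 1 h at room temperature. Luminescence in RLU served as the activity measure.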
% is set by controls: 0 for no effect and ±100 for the full control effect.

CCCCc1ccc2nc(NC(=O)OC)[nH]c2c1
inactive: Potency [1] | outcome [3] | Potency [4] | Potency [7] | Potency [8] | Potency [9] | Potency [10] | Potency [11]
active: Potency [2] 1.19 µM | Potency [5] 2.98 µM | Potency [6] 4.47 µM

NC/C=C/C(=O)O
inactive: Potency [1] | Potency [2] | outcome [3] | Potency [4] | Potency [5] | max activation [12] -4.44% | Potency [13] | Potency [6] | Potency [14] | Potency [7] | Potency [8] | Potency [10] | Potency [11]

CCN[C@H]1CN(CCCOC)S(=O)(=O)c2sc(S(N)(=O)=O)cc21
inactive: Potency [1] | Potency [2] | outcome [3] | Potency [4] | Potency [5] | max activation [12] -3.62% | Potency [13] | Potency [6] | Potency [14] | Potency [8] | Potency [9] | Potency [10] | Potency [11]

CN(C)CC[C@@H](c1ccc(Cl)cc1)c1ccccn1
inactive: Potency [1] | Potency [2] | outcome [3] | Potency [4]

CN1CCN(c2c(F)cc3c(=O)c(C(=O)O)cn(CCF)c3c2F)CC1
inactive: Potency [1] | Potency [2] | outcome [3] | Potency [4] | Potency [5] | max activation [12] -0.524% | Potency [13] | Potency [6] | Potency [14] | Potency [7] | Potency [8] | Potency [9] | Potency [10] | Potency [11]

C[C@@H](N)C(=O)O
inactive: Potency [1] | Potency [2] | outcome [3] | Potency [4] | Potency [5] | max activation [12] -2.77% | Potency [13] | Potency [6] | Potency [14] | Potency [10] | Potency [11]

COc1ccc(S(=O)(=O)Nc2nnc(CC(C)C)s2)cc1
inactive: Potency [1] | Potency [2] | outcome [3] | Potency [4] | Potency [5] | max activation [12] -1.31% and -1.74% | Potency [13] | Potency [6] | Potency [14] | Potency [10] | Potency [11]
active: Potency [8] 9.77 µM

CCN(CC)CC1CCCCN1CC(=O)N1c2ccccc2C(=O)Nc2cccnc21 (configuration not stated)
inactive: Potency [1] | Potency [2] | outcome [3] | Potency [4] | Potency [5] | max activation [12] -0.899% | Potency [13] | Potency [6] | Potency [14] | Potency [7]
active: Potency [11] 6.92 µM

FC(F)(F)C(F)(F)C(F)(F)C(F)(F)C(F)(F)C(F)(F)C(F)(F)C(F)(F)Br
inactive: Potency [1] | Potency [2] | outcome [3] | Potency [4] | Potency [5] | max activation [12] -2.79% | Potency [13] | Potency [6] | Potency [14] | Potency [7] | Potency [8] | Potency [10] | Potency [11]

Oc1ccccc1C=NCc1ccccc1
inactive: Potency [1] | Potency [2] | outcome [3] | Potency [4] | Potency [5] | max activation [12] -0.218% | Potency [7] | Potency [8] | Potency [10]
active: Potency [13] 14.1 µM

OCc1ccccc1O
inactive: Potency [1] | Potency [2] | outcome [3] | Potency [4] | Potency [5] | max activation [12] 11.7% | Potency [13] | Potency [6] | Potency [14] | Potency [7] | Potency [9] | Potency [10] | Potency [11]

CO[Si](C)(C)OC
inactive: Potency [1] | Potency [2] | outcome [3] | Potency [4] | Potency [5]

COc1cc(N)c(Cl)cc1C(=O)NC1CCN(Cc2ccccc2)CC1
inactive: Potency [1] | Potency [2] | outcome [3] | Potency [4] | Potency [5] | max activation [12] -4.93% | Potency [13] | Potency [6] | Potency [8]
active: Potency [10] 16.9 µM | Potency [11] 1.55 µM

NS(=O)(=O)c1cc(-c2nn[nH]n2)c(NCc2cccs2)cc1Cl
active: Potency [5] 13.3 µM | Potency [8] 24.5 µM
inactive: Potency [1] | Potency [2] | outcome [3] | Potency [4] | Potency [13] | Potency [6] | Potency [7] | Potency [9] | Potency [10]

C=CCc1cc(OC)c(O)c(C(=O)NCCO)c1
inactive: Potency [1] | Potency [2] | outcome [3] | Potency [4] | Potency [5] | max activation [12] -0.885% | Potency [13] | Potency [6] | Potency [8] | Potency [10] | Potency [11]

O=c1[nH]cnc2c1ncn2[C@@H]1O[C@H](CO)[C@@H](O)[C@H]1O
active: Potency [2] 1.06 µM
inactive: Potency [1] | outcome [3] | Potency [4] | Potency [5] | max activation [12] -2.07% | Potency [13] | Potency [6] | Potency [14] | Potency [10] | Potency [11]

N#Cc1ccc(C(c2ccc(C#N)cc2)n2cncn2)cc1
inactive: Potency [1] | Potency [2] | outcome [3] | Potency [4] | Potency [5] | max activation [12] 0.445% | Potency [13] | Potency [6] | Potency [14] | Potency [10]
active: Potency [7] 13.3 µM

Cc1nnc(SCC2=C(C(=O)O)N3C(=O)[C@@H](NC(=O)Cn4cnnn4)[C@H]3SC2)s1
inactive: Potency [1] | Potency [2] | outcome [3] | Potency [4] | Potency [5] | max activation [12] -4.1% | Potency [13] | Potency [6] | Potency [14] | Potency [7] | Potency [10] | Potency [11]
